Screening data deposited in PubChem BioAssay by several laboratories.
SENP7 inh: SENP7 protease inhibitors, primary screen, biochemical, luminescence, uHTS. Sentrin-specific protease 7 (Homo sapiens), Q9BQF6. inhibition, % at 5 µM. recombinant SENP7, Z-RLRGG-aminoluciferin luminescence, 40 min. actives 1.5% (n = 330,000);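 active = inhibition above about 50% at the single test dose, limit read from the data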;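 note: plate controls were DMSO with enzyme for no effect and no enzyme buffer wells for full effect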
Target sequence (Q9BQF6 706-1050 limits assumed): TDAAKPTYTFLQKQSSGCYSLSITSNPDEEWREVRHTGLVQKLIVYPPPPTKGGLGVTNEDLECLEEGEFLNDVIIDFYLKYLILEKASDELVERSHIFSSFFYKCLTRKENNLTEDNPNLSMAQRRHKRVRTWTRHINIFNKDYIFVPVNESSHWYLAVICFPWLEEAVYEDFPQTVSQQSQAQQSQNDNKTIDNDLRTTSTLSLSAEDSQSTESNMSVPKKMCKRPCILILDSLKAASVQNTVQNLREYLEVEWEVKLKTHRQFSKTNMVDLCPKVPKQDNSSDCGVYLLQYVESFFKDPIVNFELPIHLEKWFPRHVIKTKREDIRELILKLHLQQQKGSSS
SENP8 block-1: human SENP8 protease inhibitors, primary screen, biochemical, fluorescence, Nedd8 protein substrate, uHTS. Sentrin-specific protease 8 (Homo sapiens), Q96LD8. actives 0.64% (n = 360,000). inhibition, % at 20 µM. recombinant SENP8; in the data active = inhibition mostly above about 40%, no sharp cut-off; inactive = mostly below about 27%
SENP6 inh: SENP6 protease inhibitors, primary screen, biochemical, luminescence, uHTS; Sentrin-specific protease 6 (Homo sapiens), Q9GZR1; Recombinant SENP6 catalytic domain, aminoluciferin luminescence; inhibition, % at 10 µM; actives 1.8% (n = 330,000); AID 2599, 2010;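 active = inhibition above about 50% at the single tested dose, limit read from the data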;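 note: plate controls were DMSO wells with enzyme for no effect and DMSO wells lacking enzyme for full effect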
SENP8 block-2: SENP8 protease inhibitors, primary screen, biochemical, luminescence; Sentrin-specific protease 8 (Homo sapiens), Q96LD8; purified SENP8, Z-RLRGG-aminoluciferin cleavage; inhibition, % at 10 µM; actives 1.2% (n = 330,000); AID 2540, 2010; in the data active = inhibition above about 50%
HSP90 refold inh: HSP90 inhibitors, primary screen, cell lysate, luminescence. Rabbit reticulocyte lysate, luciferase refolding luminescence, 3 h. inhibition, % at 5.6 µM. actives 0.91% (n = 290,000);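 active = inhibition above the screen-wide mean plus 3 SD, computed separately per campaign, cut at about 16% in these data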;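 note: 0% = DMSO wells and 100% = 60 µM geldanamycin wells; inhibitors lower the luminescence because luciferase stays unfolded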
SENP8 conf: SENP8 protease inhibitors, retest, confirmation, biochemical, luminescence, single concentration; shares compounds with SENP7 inh; Recombinant SENP8, Z-RLRGG-aminoluciferin luminescence, 60 min; inhibition, % at 12.5 µM; actives 40% (n = 6,200); AID 488912, 2010;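 active = mean inhibition across replicates above about 50%, limit read from the data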
SENP6 conf: SENP6 protease inhibitors, confirmation, biochemical, luminescence, single concentration; actives 58% (n = 6,200); recombinant SENP6, Z-RLRGG-aminoluciferin luminescence; AID 488915, 2010; inhibition, % at 12.5 µM; shares compounds with SENP7 inh
SENP7 confirm: SENP7 protease inhibitors, retest, confirmation, biochemical, luminescence, single concentration. shares compounds with SENP7 inh. recombinant SENP7, Z-RLRGG-aminoluciferin luminescence, 40 min. inhibition, % at 12.5 µM. actives 69% (n = 6,200). AID 488917, 2010
Casp3 SENP sel: caspase-3 protease inhibitors, confirmation, selectivity assay for SENP inhibitor project, biochemical, single concentration. shares compounds with SENP7 inh. purified caspase-3, Z-DEVD-aminoluciferin luminescence, 60 min. inhibition, % at 12.5 µM. actives 60% (n = 6,200). AID 488918, 2010;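 active = mean inhibition above about 50%, limit read from the data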;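 note: plate controls were enzyme with DMSO for no effect and wells without caspase-3 for full effect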
Luc interf: interferes with luciferase luminescence in SENP counter-screen; shares compounds with SENP7 inh; Pre-incubated SENP8/Z-RLRGG-aminoluciferin, luciferase luminescence interference; inhibition, % at 12.5 µM; actives 39% (n = 6,200);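 active = mean inhibition above about 50% when retested at one dose, limit read from the data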;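 note: plate controls were DMSO wells with completed reaction for no effect and substrate without enzyme for full effect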
* hit, by the source's call. Compounds with a hit are over-represented: about 2.7% of the library has one in this group of screens.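 Rule for the calls, unless noted: active = mean inhibition above about 50% in the one-dose retest (limit read from the data); inactive = the rest.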

What do the screens show for `CCS(=O)(=O)c1nc(S(=O)(=O)c2ccc(Cl)cc2)c(NCc2ccco2)s1`?
SENP7 inh: 2.3; SENP8 block-1: 9.3; SENP6 inh: -4.2; SENP8 block-2: -0.3; HSP90 refold inh: -2.9

What do the screens show for `Nc1ccc2nn(-c3ccc(F)cc3)nc2c1`?
SENP7 inh: 56.7*; SENP8 block-1: -435.0; SENP6 inh: 88.4*; SENP8 block-2: 83.9*; HSP90 refold inh: 8.3; SENP8 conf: 61.3*; SENP6 conf: 75.6*; SENP7 confirm: 93.6*; Casp3 SENP sel: 71.8*; Luc interf: 22.6

What do the screens show for `CCCN1CCN(C(=O)CCc2nnc3ccc(N4CCN(c5cccc(OC)c5)CC4)nn23)CC1`?
SENP7 inh: 8.4; SENP8 block-1: 15.1; SENP6 inh: 4.5; SENP8 block-2: -0.5; HSP90 refold inh: -6.3

How did O=C1c2ccccc2-c2nnc(-c3ccccc3)cc21 do in these assays?
SENP7 inh: 98.8*; SENP8 block-1: 36.8; SENP6 inh: 98.7*; SENP8 block-2: 95.8*; HSP90 refold inh: 0.4; SENP8 conf: 6.1; SENP6 conf: 38.3; SENP7 confirm: 44.5; Casp3 SENP sel: 29.1; Luc interf: 10.1

How did C=CCn1c(SCC(=O)N2CCC(C)CC2)nc2c([nH]c3ccccc32)c1=O do in these assays?
SENP8 block-1: -8.7

What do the screens show for `Cc1ccccc1CC(=O)N1CCC(CCC(=O)NC2CC2)CC1`?
SENP8 block-1: 2.4

Results for COC(=O)c1sccc1NC(=O)c1c(F)c(F)c(F)c(F)c1F ?
SENP7 inh: -12.1; SENP8 block-1: 7.4; SENP6 inh: -26.5; SENP8 block-2: -5.1

How did CC(=O)NS(=O)(=O)c1ccc(NC(=O)c2ccccn2)cc1 do in these assays?
SENP7 inh: 2.4; SENP8 block-1: 12.1; SENP6 inh: -14.5; SENP8 block-2: 1.7; HSP90 refold inh: -3.5

What do the screens show for `COc1ccccc1/C=C/C(=O)Nc1ccc2c(c1)OCCO2`?
SENP7 inh: 60.0*; SENP8 block-1: 4.0; SENP6 inh: 67.4*; SENP8 block-2: 51.6*; HSP90 refold inh: 0.9; SENP8 conf: 68.2*; SENP6 conf: 66.1*; SENP7 confirm: 86.1*; Casp3 SENP sel: 49.1; Luc interf: 63.0*

What do the screens show for `COC(=O)C1=CN(c2ccc(C(C)(C)C)cc2)C(N)=C(C#N)C1c1ccc(OC)cc1` (stereo unspecified)?
SENP8 block-1: -74.5

Results for O=C1c2ccccc2C(=O)C1c1ccncc1 ?
SENP7 inh: 57.8*; SENP8 block-1: 40.6*; SENP6 inh: 80.5*; SENP8 block-2: 64.0*; HSP90 refold inh: 14.7; SENP8 conf: 75.6*; SENP6 conf: 71.1*; SENP7 confirm: 92.4*; Casp3 SENP sel: 91.0*; Luc interf: 79.4*

What do the screens show for `O=C(Oc1ccc(-c2cnc3ccccc3n2)cc1)c1ccc(Br)o1`?
SENP7 inh: 74.6*; SENP8 block-1: -47.4; SENP6 inh: 51.0*; SENP8 block-2: 41.5; HSP90 refold inh: -1.1; SENP8 conf: 13.0; SENP6 conf: 22.1; SENP7 confirm: 24.0; Casp3 SENP sel: 63.7*; Luc interf: 19.7
